Hits are enriched below; roughly 27% of the tested compounds scored in any of these assays.
CYP2C9 act: activators of human CYP2C9. P11712. recombinant CYP2C9, luciferin-H conversion, luminescence; active compounds read high; factor 1 = untreated enzyme, 0 = blocked. activation factor at 5 µM. 96,000 tested, 1.4% active. AID 1024;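 active = activation factor of 2 or more for CYP2C9 at a 5 µM dose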;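 also: 0 = sulfaphenazole-blocked wells and 1 = vehicle-only wells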
CYP2C19 act: cytochrome P450 2C19 (human) activation | P33261 | recombinant CYP2C19, luciferin-H EGE luminescence; active compounds read high; 0 = fully inhibited enzyme, 1 = untreated enzyme | activation factor at 5 µM | 96,000 tested, under 10 active | AID 1025;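 active = activation factor of at least 2 at 5 µM in the primary screen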;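 also: 0 = wells with 2.5 mM tranylcypromine and 1 = vehicle-only wells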
Target sequence (P33261 whole entry, looked up): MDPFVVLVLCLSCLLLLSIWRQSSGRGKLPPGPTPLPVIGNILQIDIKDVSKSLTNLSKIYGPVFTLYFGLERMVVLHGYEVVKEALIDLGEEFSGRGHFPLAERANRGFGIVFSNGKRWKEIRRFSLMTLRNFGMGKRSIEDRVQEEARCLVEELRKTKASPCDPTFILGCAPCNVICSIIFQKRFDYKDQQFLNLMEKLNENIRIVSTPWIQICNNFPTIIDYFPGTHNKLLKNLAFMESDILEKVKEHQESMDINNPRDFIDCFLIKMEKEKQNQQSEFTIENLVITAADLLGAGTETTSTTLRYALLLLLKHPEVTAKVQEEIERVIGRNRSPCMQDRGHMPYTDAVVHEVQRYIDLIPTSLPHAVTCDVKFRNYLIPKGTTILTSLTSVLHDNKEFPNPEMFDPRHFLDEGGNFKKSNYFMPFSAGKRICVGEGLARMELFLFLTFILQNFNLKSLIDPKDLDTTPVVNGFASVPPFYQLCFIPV
sEH inhibitor: inhibitors of human soluble epoxide hydrolase. P34913. recombinant human sEH enzymatic activity assay. inhibition, % at 2 µM. 91,000 tested, 0.34% active; in the data active = inhibition above about 80%
CYP2C9 inhib: blocks human cytochrome P450 2C9; P11712; CYP2C9 Supersomes, luciferin-H conversion, luminescence; inhibition, % at 5 µM; 96,000 tested, 20% active;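 active = blocking of liver enzyme CYP2C9 beyond about 50% at 5 µM, limit read from the data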
sEH activator: activators of human soluble epoxide hydrolase. P34913. purified human sEH enzymatic activity, activator screen. activation, % at 2 µM. 91,000 tested, 0.04% active. AID 717; in the data active = activation above about 37%
CYP2C19 inhib: human CYP2C19 inhibition. P33261. CYP2C19 Supersomes, luciferin-H EGE luminescence, 30 min. inhibition, % at 5 µM. 96,000 tested, 21% active;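 active = CYP2C19 inhibition above a set limit at 5 µM in the primary screen, cut at about 50% in these data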;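 also: plate controls were negative control wells for no effect and 2.5 mM tranylcypromine positive control for full effect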
* marks the source's active call; other numbers are inactive results.

What do the screens show for `CC(OC(=O)c1ccc2ccccc2n1)C(=O)Nc1ccc(N2CCOCC2)cc1` (stereo unspecified)?
CYP2C9 act: 0.9; CYP2C19 act: 1; sEH inhibitor: 6; CYP2C9 inhib: 13; sEH activator: -3; CYP2C19 inhib: 4

Results for O=S(=O)(Nc1ccc2c(c1)OCO2)c1cccs1 ?
CYP2C9 act: 0.3; CYP2C19 act: 0.1; sEH inhibitor: 2; CYP2C9 inhib: 66*; sEH activator: -1; CYP2C19 inhib: 91*

How did COC(=O)c1ccc(CSc2nnc3n(Cc4ccccc4OC)c(=O)c4ccccc4n23)o1 do in these assays?
CYP2C9 act: 0.3; CYP2C19 act: 0.3; CYP2C9 inhib: 74*; CYP2C19 inhib: 72*

How did COC(=O)/C=C/C(=O)Nc1cccnc1 do in these assays?
CYP2C9 act: 1; CYP2C19 act: 1.1; sEH inhibitor: 3; CYP2C9 inhib: -1; sEH activator: -3; CYP2C19 inhib: -7

Results for CN(C)c1ccc(NC(=O)CCCc2ccccc2)cc1 ?
CYP2C9 act: 0.5; CYP2C19 act: 0; sEH inhibitor: 57; CYP2C9 inhib: 49; sEH activator: -58; CYP2C19 inhib: 100*

What do the screens show for `O=C(C1CCN(S(=O)(=O)c2cccc3cccnc23)CC1)N1CCc2ccccc21`?
CYP2C9 act: 2.1*; CYP2C19 act: 0.6; CYP2C9 inhib: -112; CYP2C19 inhib: 43

What do the screens show for `CC(C)CC(NC(=O)C(NC(=O)OC(C)(C)C)C(C)C)C(=O)NC(CCC(=O)OCc1ccccc1)C(N)=O` (stereo unspecified)?
sEH inhibitor: -9; sEH activator: 12

How did Cc1ccc(S(=O)(=O)N2CCN(C(=O)N3CCOCC3)C2C(C)C)cc1 (stereo unspecified) do in these assays?
CYP2C9 act: 1; CYP2C19 act: 1; sEH inhibitor: 0; CYP2C9 inhib: 3; sEH activator: 0; CYP2C19 inhib: 2

Results for Cc1ccc(C)c(N(CC(=O)NCCC2=CCCCC2)S(C)(=O)=O)c1 ?
CYP2C9 act: 0.6; CYP2C19 act: 0.7; sEH inhibitor: -13; CYP2C9 inhib: 36; sEH activator: 16; CYP2C19 inhib: 31

What do the screens show for `Cc1ccc(S(=O)(=O)Nc2c(C)n(C)n(-c3ccccc3)c2=O)cc1C(=O)NCc1ccccn1`?
CYP2C9 act: 1; CYP2C19 act: 1; sEH inhibitor: 9; CYP2C9 inhib: -1; sEH activator: -10; CYP2C19 inhib: -2

Results for COc1ccc(CCn2c(C)cc(C(=O)CSc3nnnn3C)c2C)cc1 ?
CYP2C9 act: 0.8; CYP2C19 act: 0.6; sEH inhibitor: 15; CYP2C9 inhib: 19; sEH activator: -16; CYP2C19 inhib: 41

Results for COc1ccc(C(=O)N(CN2CCCC2=O)c2nccs2)cc1OC ?
CYP2C9 act: 0.9; CYP2C19 act: 1; CYP2C9 inhib: 9; CYP2C19 inhib: 1

How did CCOc1ccc(NC(=O)CSc2nc3c(c(=O)n2C)SC(C)C3)cc1 (stereo unspecified) do in these assays?
CYP2C9 act: 0.5; CYP2C19 act: 0.9; CYP2C9 inhib: 47; CYP2C19 inhib: 11

What do the screens show for `COc1cccc2[nH]c3c(N4CCN(Cc5ccc6c(c5)OCO6)CC4)ncnc3c12`?
CYP2C9 act: 0.2; CYP2C19 act: 0.1; sEH inhibitor: 1; CYP2C9 inhib: 85*; sEH activator: -3; CYP2C19 inhib: 94*

Results for c1ccc(C(c2nnnn2Cc2cccs2)N2CCN(C3CCCC3)CC2)cc1 (stereo unspecified) ?
CYP2C9 act: 0.9; CYP2C19 act: 0.8; sEH inhibitor: -22; CYP2C9 inhib: 6; sEH activator: 19; CYP2C19 inhib: 24

Results for O=C(CN1C(=O)c2cccc3cccc1c23)Nc1cccnc1 ?
sEH inhibitor: -5; sEH activator: 4

Results for COc1ccc(C2C(=O)N(C3CCCCC3)CC(=O)N2C2CCCCC2)cc1 (stereo unspecified) ?
CYP2C9 act: 0.5; CYP2C19 act: 0.7; sEH inhibitor: 2; CYP2C9 inhib: 53*; sEH activator: -2; CYP2C19 inhib: 31

What do the screens show for `O=C(Nc1ccccc1F)c1ccc(-n2cncn2)nc1`?
CYP2C9 act: 0.3; CYP2C19 act: 0; sEH inhibitor: 7; CYP2C9 inhib: 69*; sEH activator: -9; CYP2C19 inhib: 97*

What do the screens show for `CC(C)=CCc1c(O)ccc(C(=O)Cc2ccccc2)c1O`?
CYP2C9 act: 0.5; CYP2C19 act: 0.9; sEH inhibitor: 3; CYP2C9 inhib: 46; sEH activator: -1; CYP2C19 inhib: 12

How did Cc1ccc(NC(=O)CN2C(=O)S/C(=C\c3ccc(-c4cccc(C(=O)O)c4C)o3)C2=O)cc1 do in these assays?
CYP2C9 act: 0.9; CYP2C19 act: 1; sEH inhibitor: 27; CYP2C9 inhib: 10; sEH activator: -26; CYP2C19 inhib: -2

Results for CCCCOc1nc2ccccc2nc1C(C#N)C(=O)NC1CCCCC1 (stereo unspecified) ?
CYP2C9 act: 0.5; CYP2C19 act: 0.9; sEH inhibitor: -2; CYP2C9 inhib: 50; sEH activator: 4; CYP2C19 inhib: 12

How did Cc1c(C#N)c2ccccc2n1CC(=O)NCc1cccnc1 do in these assays?
CYP2C9 act: 0.5; CYP2C19 act: 0.3; sEH inhibitor: 2; CYP2C9 inhib: 54*; sEH activator: -2; CYP2C19 inhib: 71*

How did O=C(CCc1ccccc1)Nc1ccncc1 do in these assays?
CYP2C9 act: 0.2; CYP2C19 act: 0.1; sEH inhibitor: 0; CYP2C9 inhib: 83*; sEH activator: 2; CYP2C19 inhib: 86*

How did COCCNC(=O)c1noc2c1CCc1cc(OC)ccc1-2 do in these assays?
CYP2C9 act: 0.4; CYP2C19 act: 0.8; CYP2C9 inhib: 59*; CYP2C19 inhib: 20

What do the screens show for `COc1cc(NS(=O)(=O)c2ccc(OC)c(OC)c2)cc(OC)c1`?
CYP2C9 act: 0.3; CYP2C19 act: 0; sEH inhibitor: -11; CYP2C9 inhib: 74*; sEH activator: 5; CYP2C19 inhib: 100*

How did COc1ccccc1N(C(C)=O)C1SC(=O)N(c2ccccc2)C1=O (stereo unspecified) do in these assays?
CYP2C9 act: 1.1; CYP2C19 act: 0.5; CYP2C9 inhib: -7; CYP2C19 inhib: 54*

What do the screens show for `Cc1cccc(C)c1NC(=O)c1ccc(-n2cncn2)nc1`?
CYP2C9 act: 0.3; CYP2C19 act: 0.1; sEH inhibitor: 19; CYP2C9 inhib: 66*; sEH activator: -18; CYP2C19 inhib: 93*

Results for COc1ccc(C(=O)N(Cc2nc(-c3ccc(C)cc3)no2)C2CCCCC2)cc1OC ?
CYP2C9 act: 0.2; CYP2C19 act: 0.2; CYP2C9 inhib: 81*; CYP2C19 inhib: 82*

How did CN1C(=O)CSc2ccc(NC(=O)Nc3ccccn3)cc21 do in these assays?
CYP2C9 act: 1.1; CYP2C19 act: 1; sEH inhibitor: 1; CYP2C9 inhib: -9; sEH activator: 0; CYP2C19 inhib: 0

Screens deposited in PubChem BioAssay by several laboratories.
